Data: the supplement of paper PMC11732987, “Enantioselective OTUD7B fragment discovery through chemoproteomics screening and high-throughput optimisation” (Communications Chemistry, 2025)

Experiments:
Assay in all cases: log2 ratio of Biotin-Ahx-Ub-VS probe labelling (fragment/DMSO); higher = less target engagement (more negative = stronger competition), active = hit call of the paper (q ≤ 0.05, log2 ratio ≤ -1)
Settings in all cases: compound concentration: 200 uM; treatment time: 3 h
OTUD6B = biological target: T1, OTUD6B (UniProt Q8N6M0)
T1 sequence (whole entry): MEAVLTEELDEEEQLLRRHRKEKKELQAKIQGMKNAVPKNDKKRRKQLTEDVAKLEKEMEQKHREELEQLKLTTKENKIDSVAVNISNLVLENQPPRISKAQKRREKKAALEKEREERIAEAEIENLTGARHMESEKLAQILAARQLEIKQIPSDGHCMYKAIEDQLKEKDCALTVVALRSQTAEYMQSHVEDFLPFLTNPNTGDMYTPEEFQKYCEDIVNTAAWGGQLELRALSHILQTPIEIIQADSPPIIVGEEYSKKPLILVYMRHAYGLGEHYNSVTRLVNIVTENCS
In short: (§1)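 Labelled DUBs from HEK293T lysate were NeutrAvidin-enriched, digested with LysC and trypsin, and run by diaPASEF LC-MS/MS. Before that, each 495 µg sample in Tris/CHAPS/IGEPAL buffer with protease inhibitors was treated in triplicate with fragment at 200 µM or vehicle for 3 h, then with Biotin-Ahx-Ub-VS at 0.5 µM final for 1 h. Values are average log2 ratios of fragment over vehicle by unpaired t-test, based on global-median-normalised Spectronaut label-free quantities from proteins with ≥2 unique peptides.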

OTUD7B = biological target: T2, OTUD7B (UniProt Q6GQQ9)
T2 sequence (whole entry): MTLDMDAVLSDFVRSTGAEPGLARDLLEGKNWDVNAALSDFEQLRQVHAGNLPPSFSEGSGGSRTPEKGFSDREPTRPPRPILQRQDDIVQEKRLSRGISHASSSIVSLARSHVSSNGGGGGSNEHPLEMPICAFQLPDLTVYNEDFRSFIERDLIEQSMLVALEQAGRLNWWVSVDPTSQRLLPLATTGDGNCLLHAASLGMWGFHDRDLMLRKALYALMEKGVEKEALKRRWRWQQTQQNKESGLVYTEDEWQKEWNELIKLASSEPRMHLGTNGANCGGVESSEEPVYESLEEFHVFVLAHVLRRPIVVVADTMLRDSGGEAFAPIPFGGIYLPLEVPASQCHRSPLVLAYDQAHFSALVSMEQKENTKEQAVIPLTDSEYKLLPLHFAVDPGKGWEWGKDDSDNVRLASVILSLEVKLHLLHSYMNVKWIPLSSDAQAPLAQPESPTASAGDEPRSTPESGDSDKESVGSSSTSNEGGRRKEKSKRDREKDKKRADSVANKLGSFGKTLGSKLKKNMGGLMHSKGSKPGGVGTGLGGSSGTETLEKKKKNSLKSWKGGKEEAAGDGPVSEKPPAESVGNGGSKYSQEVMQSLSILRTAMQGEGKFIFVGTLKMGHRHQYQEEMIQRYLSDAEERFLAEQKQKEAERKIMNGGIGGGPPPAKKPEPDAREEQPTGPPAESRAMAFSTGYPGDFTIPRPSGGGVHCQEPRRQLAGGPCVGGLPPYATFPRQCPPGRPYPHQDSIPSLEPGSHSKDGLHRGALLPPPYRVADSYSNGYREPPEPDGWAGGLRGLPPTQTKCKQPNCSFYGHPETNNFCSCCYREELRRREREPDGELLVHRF
In short: as §1

PRPF8 = PRPF8 (UniProt Q6P2Q9)
In short: as §1

PSMD7 = biological target: T3, PSMD7 (UniProt P51665)
T3 sequence (whole entry): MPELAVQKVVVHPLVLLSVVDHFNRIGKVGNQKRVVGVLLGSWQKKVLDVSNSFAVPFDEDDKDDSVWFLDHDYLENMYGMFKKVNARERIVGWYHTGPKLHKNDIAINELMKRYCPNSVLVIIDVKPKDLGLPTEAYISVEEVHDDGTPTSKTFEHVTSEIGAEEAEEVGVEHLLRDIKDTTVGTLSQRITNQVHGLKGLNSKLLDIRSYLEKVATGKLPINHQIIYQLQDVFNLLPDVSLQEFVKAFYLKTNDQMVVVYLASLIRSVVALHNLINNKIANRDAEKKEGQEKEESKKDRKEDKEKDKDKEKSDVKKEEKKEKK
In short: as §1

UCHL1 = UCHL1 (UniProt P09936)
Sequence of UCHL1 (P09936 whole entry, looked up): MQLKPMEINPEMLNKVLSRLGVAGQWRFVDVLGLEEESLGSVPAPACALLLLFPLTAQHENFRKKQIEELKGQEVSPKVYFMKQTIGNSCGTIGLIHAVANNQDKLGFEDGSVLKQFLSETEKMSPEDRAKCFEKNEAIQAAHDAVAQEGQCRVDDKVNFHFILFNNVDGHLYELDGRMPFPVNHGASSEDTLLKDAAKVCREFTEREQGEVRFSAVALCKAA
In short: as §1

UCHL3 = biological target: T4, UCHL3 (UniProt P15374)
T4 sequence (whole entry): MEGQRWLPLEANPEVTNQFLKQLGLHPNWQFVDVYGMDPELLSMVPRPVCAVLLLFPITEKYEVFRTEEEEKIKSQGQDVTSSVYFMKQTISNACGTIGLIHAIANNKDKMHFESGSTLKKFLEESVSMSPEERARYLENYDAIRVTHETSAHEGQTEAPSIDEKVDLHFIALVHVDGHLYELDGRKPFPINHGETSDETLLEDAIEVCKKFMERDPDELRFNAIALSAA
In short: as §1

UCHL5 = biological target: T5, UCHL5 (UniProt Q9Y5K5)
T5 sequence (whole entry): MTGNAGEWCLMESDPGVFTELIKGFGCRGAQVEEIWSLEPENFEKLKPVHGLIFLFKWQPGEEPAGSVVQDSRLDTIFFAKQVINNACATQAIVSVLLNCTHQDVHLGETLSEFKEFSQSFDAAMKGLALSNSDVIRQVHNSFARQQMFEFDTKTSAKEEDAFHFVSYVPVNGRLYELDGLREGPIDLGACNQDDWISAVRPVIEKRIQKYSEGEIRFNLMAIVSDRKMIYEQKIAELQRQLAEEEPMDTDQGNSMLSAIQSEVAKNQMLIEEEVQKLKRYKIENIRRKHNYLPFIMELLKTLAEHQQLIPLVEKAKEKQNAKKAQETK
In short: as §1

USP10 = USP10 (UniProt Q14694)
Sequence of USP10 (Q14694 whole entry): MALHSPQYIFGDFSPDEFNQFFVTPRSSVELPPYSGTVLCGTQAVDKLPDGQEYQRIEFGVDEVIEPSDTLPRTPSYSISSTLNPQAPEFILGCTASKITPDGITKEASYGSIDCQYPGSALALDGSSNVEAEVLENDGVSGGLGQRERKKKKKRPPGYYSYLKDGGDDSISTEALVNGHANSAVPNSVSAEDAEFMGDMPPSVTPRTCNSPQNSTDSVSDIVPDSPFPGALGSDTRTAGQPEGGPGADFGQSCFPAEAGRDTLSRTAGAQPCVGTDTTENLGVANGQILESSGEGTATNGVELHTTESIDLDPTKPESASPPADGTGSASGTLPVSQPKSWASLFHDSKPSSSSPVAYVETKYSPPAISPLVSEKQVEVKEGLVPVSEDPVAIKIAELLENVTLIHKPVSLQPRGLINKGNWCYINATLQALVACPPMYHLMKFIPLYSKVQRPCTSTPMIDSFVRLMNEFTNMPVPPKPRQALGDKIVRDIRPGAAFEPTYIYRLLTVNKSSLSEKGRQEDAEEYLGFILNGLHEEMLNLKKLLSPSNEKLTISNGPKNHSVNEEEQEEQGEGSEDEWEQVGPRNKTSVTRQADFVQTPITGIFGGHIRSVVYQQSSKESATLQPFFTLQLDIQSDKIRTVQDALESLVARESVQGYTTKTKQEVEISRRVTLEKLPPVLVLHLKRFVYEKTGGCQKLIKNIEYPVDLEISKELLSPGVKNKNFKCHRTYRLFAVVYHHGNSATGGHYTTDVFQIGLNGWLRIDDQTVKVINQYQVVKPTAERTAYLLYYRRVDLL
In short: as §1

USP15 = biological target: T6, USP15 (UniProt Q9Y4E8)
T6 sequence (whole entry): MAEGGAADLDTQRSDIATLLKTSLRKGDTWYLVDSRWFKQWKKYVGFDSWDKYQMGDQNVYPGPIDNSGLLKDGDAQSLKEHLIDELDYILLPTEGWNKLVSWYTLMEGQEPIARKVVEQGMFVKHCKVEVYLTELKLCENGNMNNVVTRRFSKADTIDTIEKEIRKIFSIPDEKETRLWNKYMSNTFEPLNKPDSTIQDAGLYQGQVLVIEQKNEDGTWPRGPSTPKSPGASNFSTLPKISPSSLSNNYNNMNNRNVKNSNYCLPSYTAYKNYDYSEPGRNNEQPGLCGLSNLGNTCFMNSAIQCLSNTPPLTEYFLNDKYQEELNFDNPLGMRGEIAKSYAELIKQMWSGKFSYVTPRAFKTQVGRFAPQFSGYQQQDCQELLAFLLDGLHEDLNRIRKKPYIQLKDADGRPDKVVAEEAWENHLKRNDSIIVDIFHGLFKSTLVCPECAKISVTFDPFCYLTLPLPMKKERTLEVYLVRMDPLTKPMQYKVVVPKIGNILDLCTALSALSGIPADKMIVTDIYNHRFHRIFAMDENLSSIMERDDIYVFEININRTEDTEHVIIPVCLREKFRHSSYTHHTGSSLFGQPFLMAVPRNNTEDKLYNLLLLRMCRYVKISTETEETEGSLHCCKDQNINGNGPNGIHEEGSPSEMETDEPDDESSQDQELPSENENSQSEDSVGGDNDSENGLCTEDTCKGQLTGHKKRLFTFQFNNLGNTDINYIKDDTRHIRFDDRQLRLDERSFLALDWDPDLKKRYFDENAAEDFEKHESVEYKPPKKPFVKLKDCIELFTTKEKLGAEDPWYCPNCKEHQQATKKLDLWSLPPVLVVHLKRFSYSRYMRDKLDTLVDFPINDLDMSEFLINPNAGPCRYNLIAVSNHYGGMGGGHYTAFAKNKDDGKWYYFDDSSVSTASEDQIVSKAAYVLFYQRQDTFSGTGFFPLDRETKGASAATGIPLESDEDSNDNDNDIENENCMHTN
In short: as §1

Measured: log2 ratio of Biotin-Ahx-Ub-VS probe labelling

Cl.O=C(CCl)N1CCc2ncncc2C1
inactive: OTUD6B -0.0834 | OTUD7B -0.487 | PRPF8 0.0782 | PSMD7 -0.0569 | UCHL1 -0.583 | UCHL3 0.176 | UCHL5 -0.176 | USP10 -0.322 | USP15 -0.514
